# Unmarked numbers belong to inactive results.
# Tested on: Aedes aegypti larvae
# Test: larval motility relative to same well at 0 h (fraction); higher = more motile (less active compound), active = 0.4 or less
# Conditions: 10 µM
# Method in brief: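 Larvae (Aedes aegypti, hatched in pond salt solution with yeast at 25 °C and taken 18–24 h later) were plated at about 10 per 100 µL well. Compounds at 10 µM in 1% v/v DMSO were imaged with INVAPP at 0, 2 and 24 h, alongside solvent and larvicide controls on each plate. Reported relative motility is each well's score over its own starting score, as a median of three independent larval batches.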
Compound,larval motility (2 h),larval motility (24 h)
C[C@H]1[C@@H](c2cccc(C(F)(F)F)c2)OC(=O)N1C(=O)NCc1cncc2ccccc12,0.716,0.359 (active)
CCOc1ccc(C(=O)NCCc2ccccc2)cc1,1.05,0.979
CC[C@H]1OC(=O)[C@H](C)[C@@H](O[C@H]2C[C@@](C)(OC)[C@@H](O)[C@H](C)O2)[C@H](C)[C@@H](O[C@@H]2O[C@H](C)C[C@H](N(C)C)[C@H]2O)[C@](C)(O)C[C@@H](C)C(=O)[C@H](C)[C@@H](O)[C@]1(C)O,1.03,0.824
CC(=O)N1CCN(c2ccc(OCC3COC(Cn4ccnc4)(c4ccc(Cl)cc4Cl)O3)cc2)CC1 (stereo not given),0.527,1.14
CN(C/C=C/C#CC(C)(C)C)Cc1cccc2ccccc12,0.66,0.879
CCOC(=O)N1CCN(c2ccc(Cl)cc2)CC1,1.05,1.36
O=C(NO)C1(CS(=O)(=O)c2ccc(Oc3ccc(Cl)cc3)cc2)CCOCC1,0.471,1.04
O=C(CC1Sc2ncnn2C1=O)Nc1ccc(Br)cc1 (stereo not given),0.859,0.722
CCc1cc(CCCOc2c(C)cc(-c3noc(C(F)(F)F)n3)cc2C)on1,0.695,0.658
NC(=O)c1[nH]c2ccc(S(N)(=O)=O)cc2c1-c1ccccc1,0.832,1.05
